Each structure is given as a SMILES string. About 300 (0.45%) of roughly 67,000 compounds showed an effect of 50% or more. This is one part of a sample in which strong results are shown more often than they occur.

The target of this assay is Polyketide synthase Pks13 (Mycobacterium tuberculosis (strain ATCC 25618 / H37Rv)) (UniProt I6X8D2). The experiment in a line: Mycobacterium tuberculosis Polyketide synthase 13 Thioesterase (PKS13). The assay is classed as functional. More on the design: scale not given: in the data most compounds retested in dose-response had high values. The conditions noted are these: 30 µM.
Chain of Polyketide synthase Pks13 (Mycobacterium tuberculosis (strain ATCC 25618 / H37Rv)) (I6X8D2 whole entry): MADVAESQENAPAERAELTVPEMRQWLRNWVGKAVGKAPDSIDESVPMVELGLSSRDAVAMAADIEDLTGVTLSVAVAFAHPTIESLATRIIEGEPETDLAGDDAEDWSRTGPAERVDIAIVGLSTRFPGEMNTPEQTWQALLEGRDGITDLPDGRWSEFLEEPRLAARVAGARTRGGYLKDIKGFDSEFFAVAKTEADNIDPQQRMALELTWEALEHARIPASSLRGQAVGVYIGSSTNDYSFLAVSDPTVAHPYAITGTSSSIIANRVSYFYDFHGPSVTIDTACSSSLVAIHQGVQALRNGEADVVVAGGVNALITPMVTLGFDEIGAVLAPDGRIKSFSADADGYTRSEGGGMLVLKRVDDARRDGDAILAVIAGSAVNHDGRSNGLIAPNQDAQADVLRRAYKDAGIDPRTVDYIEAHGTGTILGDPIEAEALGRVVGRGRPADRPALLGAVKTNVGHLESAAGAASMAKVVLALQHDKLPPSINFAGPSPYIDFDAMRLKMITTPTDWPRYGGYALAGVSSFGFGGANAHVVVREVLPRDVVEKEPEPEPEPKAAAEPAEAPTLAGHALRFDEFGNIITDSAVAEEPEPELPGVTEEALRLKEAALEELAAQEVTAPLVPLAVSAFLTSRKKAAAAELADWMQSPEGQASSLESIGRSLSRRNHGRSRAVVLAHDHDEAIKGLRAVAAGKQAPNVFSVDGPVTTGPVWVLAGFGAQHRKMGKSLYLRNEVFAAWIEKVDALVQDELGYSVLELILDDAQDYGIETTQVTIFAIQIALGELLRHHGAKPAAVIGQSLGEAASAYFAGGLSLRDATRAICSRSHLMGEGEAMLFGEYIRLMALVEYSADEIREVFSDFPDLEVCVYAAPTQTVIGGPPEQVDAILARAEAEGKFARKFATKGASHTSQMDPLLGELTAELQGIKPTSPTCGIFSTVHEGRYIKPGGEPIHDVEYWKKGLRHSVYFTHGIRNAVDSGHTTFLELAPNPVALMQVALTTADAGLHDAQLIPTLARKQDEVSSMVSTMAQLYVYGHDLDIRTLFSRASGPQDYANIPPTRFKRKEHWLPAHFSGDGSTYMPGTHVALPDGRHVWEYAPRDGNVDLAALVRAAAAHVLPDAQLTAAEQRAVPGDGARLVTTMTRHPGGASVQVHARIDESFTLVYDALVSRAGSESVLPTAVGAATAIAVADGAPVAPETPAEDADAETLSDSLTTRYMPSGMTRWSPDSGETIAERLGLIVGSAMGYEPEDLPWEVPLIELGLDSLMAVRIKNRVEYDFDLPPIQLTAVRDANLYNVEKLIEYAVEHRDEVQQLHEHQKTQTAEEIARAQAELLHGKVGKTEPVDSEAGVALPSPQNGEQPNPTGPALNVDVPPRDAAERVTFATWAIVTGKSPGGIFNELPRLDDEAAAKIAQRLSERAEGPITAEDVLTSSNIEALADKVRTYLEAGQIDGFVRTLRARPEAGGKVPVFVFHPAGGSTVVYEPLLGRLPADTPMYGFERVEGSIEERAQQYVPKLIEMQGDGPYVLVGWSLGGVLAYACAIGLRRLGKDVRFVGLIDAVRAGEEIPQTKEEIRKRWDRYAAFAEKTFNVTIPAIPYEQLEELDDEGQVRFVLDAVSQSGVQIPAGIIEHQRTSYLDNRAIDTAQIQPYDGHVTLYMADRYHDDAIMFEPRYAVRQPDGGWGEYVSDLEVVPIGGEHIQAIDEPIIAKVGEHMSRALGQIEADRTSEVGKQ
As for `Cc1noc([C@@H]2C[C@H]3OCC[C@H]3N(S(=O)(=O)c3ccccc3)C2)n1`, the Percent Effect is -2.66%.
With `Cn1ccnc1CN1CCN2C[C@H](Oc3cccc(F)c3)C[C@H]2C1` the figure was 23.6%; with `Cc1oc(-c2nc(C#N)c(NC3CC3)o2)cc1S(=O)(=O)N1CCCC1`, -2.87%; with `CNC(=O)N1CCc2cc(C(=O)N(C)C)c(NCC3CC3)nc2CC1`, 4.02%.
Next, `COCCN(C)C[C@@H]1CCC[C@@H]2CN(c3ncccn3)C[C@@H]21`: -50.6%; `O=C(N[C@@H]1CN(Cc2ccccc2)C[C@@H]2CCCO[C@@H]21)C1CC1`: -12.9%; `Cc1ccc(CS(=O)(=O)N2CC[C@H]3[C@H]2CCN3C)cc1`: 37.1%.
With `Cc1csc([C@H]2C[C@@H]3CCN(C(=O)c4cnccn4)C[C@H]3O2)n1` the figure was -30.8%; with `CC1(C)Cc2ccccc2-c2nc(NCCO)[nH]c(=O)c21`, 88.1%; with `Cc1nc(COC[C@@H]2CC[C@H]3[C@H](CCN3c3ncccn3)O2)cs1`, -28.4%.
In the case of `Cc1cccc2cc(CNCCCN3CCOCC3)c(=O)[nH]c12`, the Percent Effect was -21.5%.
Next, `O=C(Nc1cccnc1)[C@H]1COC[C@H]2CN(C3CCCC3)C[C@H]21`: -10.2%.
In the case of `O=C1[C@H]2CN(c3ncccn3)C[C@H]2CN1CCN1CCCC1`, the Percent Effect worked out at -2.18%.
Next, `O=S(=O)(c1c(N2CCCCC2)ccc2nonc12)N1CCCCC1`: 51.7%.
With `COC[C@@H]1CC[C@H]2[C@H](CCN2S(=O)(=O)Cc2ccccc2)O1` the figure was -27.3%; with `Cc1ccc(CN2CC[C@H]3O[C@@H](C(=O)N4CCCO4)CC[C@H]32)s1`, -20.3%; with `Cc1cc(S(=O)(=O)Nc2cccc(OC(F)F)c2)sc1C(=O)O`, 72.8%.
As to `Cc1nn(C)c(C)c1-c1cc(-c2cc(CC(=O)O)cs2)nc(N)c1C#N`, the Percent Effect was 47.9%.
Next, `N#Cc1cccc(N2CCC(CO)(CCOc3ccccc3)CC2)n1`: 128%.
Next, `CC1(C)OCC(CNC(=O)c2cnn(-c3cc(Cl)ccc3Cl)c2N)O1` (stereo unspecified): -5.14%; `CC(C)C(=O)N1CCC(n2nc(-c3ccco3)ccc2=O)CC1`: 0.602%.
Next, `Cc1cc(C)c2cc(CNCc3ccco3)c3nn(C)c(=O)n3c2c1`: -29.8%; `CC(C)CNC(=O)N1CC[C@@H]2CN(Cc3cccnc3)S(=O)(=O)[C@@H]2CC1`: -16.3%.
For the compound `COCCN1C(=O)C[C@@H]2[C@H]1CCN2C(=O)c1ccc[nH]1`, the Percent Effect was -9.69%.
Next, `OCC1(CCOc2ccccc2)CCCN(c2ccc(Cl)cn2)C1` (stereo unspecified): 56.5%; `Cc1ccc(C(=O)N2CCO[C@H]3[C@H](OCC4CCOCC4)CC[C@@H]32)o1`: -6.47%; `O=C(c1ccccc1)C1CCN(c2cncc(-n3cccn3)n2)CC1`: 75.5%.
Next, `COc1ccc(CCNC(=O)C(C)Nc2cccc(C)c2C)cc1` (stereo unspecified): 10.4%.
With `c1cncc(OC[C@]23COC[C@H]2CN(Cc2nccs2)C3)c1` the figure was -6.85%; with `Cn1cccc1-c1cc(C(=O)NCCCc2csc(N)n2)[nH]n1`, 3.3%.
Take `O=C1NC(c2ccccc2)=N[C@@]12CC[C@@H]1CN(Cc3nccs3)C[C@@H]12`: the Percent Effect turned out to be 23.9%.
Next, `Cc1cnn(CC2CCCN2Cc2cc(=O)n3cc(C)ccc3n2)c1` (stereo unspecified): 99.9%; `CCc1noc(CNc2ccc(CC(=O)N3CCSCC3)cc2)n1`: -12.3%.
Turning to `Cc1cnn(CC2CN(Cc3nnc(C4CC4)o3)CCO2)c1` (stereo unspecified), the Percent Effect is -7.17%.
With `Cn1cccc1C(=O)N1C[C@H]2CC[C@@H]1CN(Cc1cscn1)C2` the figure was -21.5%; with `CCN(Cc1nc2c(cnn2C)c(=O)[nH]1)c1ccccc1`, 66.8%.
For `CN(C)C(=O)COC[C@@H]1CC[C@H]2[C@H](CCN2c2ncccn2)O1`, the Percent Effect was -0.596%.
Next, `O=C(C1CCOCC1)N1C[C@@H]2[C@@H](C1)OCC(=O)N2Cc1ccncc1`: -12.1%; `Cc1cnc(N2CCC(c3ccncc3)CC2)nc1-c1ccnn1C`: -33.3%.
Next, `Cc1cc(S(=O)(=O)Nc2cccc(-n3cccc3)c2)sc1C(=O)O`: 74%; `Cc1nc(C)c(CNC(=O)N2CCN(c3ccc(Cl)cn3)CC2)s1`: 14.6%.
Consider `Cc1cc(C)n(-c2cncc(NCCNC(=O)CC3CCCC3)n2)n1`, for which the Percent Effect was determined as -10.3%.
Take `O=C(CSc1ccccn1)N1C[C@H]2CC[C@@H]1CN(Cc1cscn1)C2`: the Percent Effect was -9.36%.
Next, `CN(C)[C@@H]1CN(C(=O)Cc2cccc(F)c2)[C@@H]2CCCO[C@H]12`: -3.8%.
With `COc1ccc(NC(C)C(=O)N2CCCC2)cn1` (stereo unspecified) the figure was 67.9%; with `CC(NC(=O)N1CCC(CC(N)=O)CC1)c1csc2ccccc12` (stereo unspecified), -11.9%.
As for `CCc1ccc(CN2CC[C@@H]3CN(S(C)(=O)=O)CCO[C@@H]3C2)o1`, the Percent Effect was -6.54%.
Next, `CN(C)C(=O)CO[C@@H]1CC[C@H]2[C@H]1OCCN2C(=O)C1CCOCC1`: -1.73%; `O=C(CSc1nccc(-c2ccc3c(c2)OCO3)n1)N1CCOCC1`: 26.7%; `CCCNC(=O)c1cc2c(nc1O)CCC(C)C2` (stereo unspecified): -24.6%.
With `Cc1nc(-c2ccc(Cl)s2)sc1C(=O)NC(C)(C)C(N)=O` the figure was 59.7%; with `CCn1ncc(-c2cc(C(F)F)n3nc(CCC(=O)O)nc3n2)c1C`, 15.6%.
Next, `CCc1ccc(CN2CCN(Cc3ncc[nH]3)[C@H]3CS(=O)(=O)C[C@H]32)nc1`: -7.95%; `CN(C)c1nccc(-c2cnc(N(C)C)[nH]c2=O)n1`: 16.6%; `O=C(N[C@H]1CN[C@H]2CCCO[C@H]21)c1ccno1`: -17%.
Regarding `Cc1nc(-c2ccc(Cl)s2)sc1C(=O)N(C)CC(N)=O`, the Percent Effect worked out at 88.9%.

Values taken from ChEMBL document CHEMBL3988442, “University of Dundee, Small-Polar-MMV Screening Library” (2021).
